Experimental data: paper PMC5540273 (PLoS ONE, 2017)

Assays:
Conditions in all cases: concentration: 1 μM, replicates: in singlicate; n = 1
[1] = system: KIT-autoinhibited
[2] = system: KIT
[3] = system: LATS1
[4] = system: LATS2
[5] = system: LCK
[6] = system: LIMK1
[7] = system: LIMK2
[8] = system: T1, LKB1
T1 construct: gene STK11

[9] = system: T2, LOK
T2 construct: gene STK10

[10] = system: LRRK2
[11] = system: LTK
[12] = system: LYN
[13] = system: T3, LZK
T3 construct: gene MAP3K13

[14] = system: MAK
[15] = system: MAP3K15
[16] = system: MAP3K1
[17] = system: MAP3K2
[18] = system: MAP3K3
[19] = system: MAP3K4
[20] = system: MAP4K2
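Also: KINOMEscan kinase panel screen.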

Structure (SMILES) | %Inh [1] [%] | %Inh [2] [%] | %Inh [3] [%] | %Inh [4] [%] | %Inh [5] [%] | %Inh [6] [%] | %Inh [7] [%] | %Inh [8] [%] | %Inh [9] [%] | %Inh [10] [%] | %Inh [11] [%] | %Inh [12] [%] | %Inh [13] [%] | %Inh [14] [%] | %Inh [15] [%] | %Inh [16] [%] | %Inh [17] [%] | %Inh [18] [%] | %Inh [19] [%] | %Inh [20] [%]
O=C(NCCNc1ccnc(Nc2ccc(F)cc2)n1)c1cc2ccccc2s1 [GSK1379874] | 0 | 0 | 0 | 0 | 12 | 0 | 25 | 1 | 0 | 0 | 0 | 0 | 0 | 23 | 0 | 0 | 0 | 0 | 0 | 0
N#Cc1c(N2CCOCC2)sc(-c2ccn[nH]2)c1-c1ccc(Cl)cc1 | 1 | 25 | 22 | 15 | 13 | 6 | 0 | 25 | 5 | 0 | 17 | 0 | 20 | 12 | 45 | 5 | 0 | 30 | 2 | 0
COc1ccc(S(=O)(=O)NC2CCN(c3cc(C)nc(Nc4cccc(C#N)c4)n3)CC2)cc1.O=C(O)C(F)(F)F [GSK1653539] | 0 | 8 | 0 | 25 | 8 | 0 | 7 | 7 | 0 | 0 | 0 | 0 | 26 | 19 | 0 | 3 | 0 | 0 | 24 | 0
CN(C1=C(c2ccccc2)C(=O)NC1=O)c1ccccc1 [SB-334860] | 0 | 16 | 0 | 14 | 20 | 15 | 20 | 5 | 1 | 0 | 6 | 0 | 0 | 20 | 0 | 9 | 2 | 0 | 10 | 0
CN1c2ccc(CNc3ccc(F)cc3)cc2-c2c(cnn2C)S1(=O)=O | 15 | 0 | 0 | 0 | 7 | 0 | 0 | 8 | 0 | 0 | 0 | 3 | 0 | 3 | 0 | 0 | 11 | 25 | 12 | 0
O=c1cc(N2CCOCC2)nc2n(Cc3cccc4ccccc34)ccn12 [GSK2333389] | 0 | 11 | 0 | 0 | 2 | 0 | 0 | 2 | 0 | 59 | 0 | 0 | 0 | 0 | 0 | 8 | 0 | 0 | 0 | 0
O=C(NCCNc1ccnc(Nc2ccc(F)cc2)n1)Nc1ccccc1F [GSK1379880] | 0 | 48 | 0 | 0 | 15 | 0 | 0 | 0 | 0 | 0 | 0 | 0 | 0 | 0 | 14 | 0 | 0 | 0 | 29 | 0
O=C1NC(=O)C(N2CCc3ccccc32)=C1c1cccc(Cl)c1 [SB-408010] | 0 | 13 | 0 | 10 | 10 | 0 | 0 | 0 | 0 | 9 | 5 | 7 | 12 | 37 | 1 | 26 | 0 | 22 | 9 | 0
COc1ccc(Nc2nccc(N3CCC(NC(=O)Nc4cc(C)ccc4C)C3)n2)cc1 (stereo not shown) [GSK1379741] | 0 | 25 | 0 | 0 | 0 | 0 | 0 | 0 | 0 | 0 | 7 | 73 | 0 | 28 | 0 | 11 | 5 | 0 | 23 | 0
CC(C)Oc1ccc2c(-c3ccnc(Nc4ccc(N5CCN(C)CC5)cc4)n3)cnn2n1 [GW696155] | 43 | 91.1 | 0 | 43 | 92.6 | 85 | 100 | 73 | 0 | 27 | 0 | 34 | 10 | 0 | 11 | 39 | 83 | 67 | 74 | 28
Cl.Nc1ncnc2occ(-c3ccc(NC(=O)Nc4cc(C(F)(F)F)ccc4F)cc3)c12 [SB-707548] | 79 | 99.9 | 0 | 40 | 88 | 25 | 34 | 21 | 99.9 | 2 | 97.2 | 75 | 40 | 6 | 5 | 34 | 8 | 17 | 25 | 62
CN(C(=O)c1ccc(-c2cc(-c3c[nH]nc3-c3ccccn3)ccn2)cc1)C1CCOCC1 [GW810083] | 0 | 0 | 0 | 2 | 0 | 0 | 0 | 16 | 0 | 0 | 0 | 0 | 0 | 6 | 0 | 0 | 0 | 0 | 0 | 0
CCCCCc1nc2c(N)ncnc2n1CCCCC [SKF-97255] | 16 | 17 | 0 | 0 | 5 | 0 | 0 | 60 | 14 | 0 | 6 | 0 | 0 | 0 | 0 | 18 | 29 | 0 | 10 | 0
c1ccc(-c2n[nH]cc2-c2ccnc3ccccc23)nc1 [GW271431] | 11 | 20 | 0 | 4 | 17 | 21 | 30 | 18 | 0 | 0 | 13 | 0 | 0 | 17 | 0 | 16 | 11 | 0 | 4 | 0
Cc1nnc(-c2ccc3ncc(-c4ccc(S(C)=O)cc4)n3c2)o1 (stereo not shown) | 7 | 59 | 17 | 13 | 0 | 0 | 0 | 3 | 0 | 3 | 0 | 18 | 11 | 0 | 19 | 4 | 8 | 5 | 0 | 0
COCCNC(=O)c1ccc(-c2cc(C(=O)NC3CC3)cc(F)c2C)cc1 [GW868318] | 24 | 26 | 10 | 0 | 4 | 16 | 3 | 49 | 20 | 62 | 15 | 14 | 5 | 36 | 24 | 35 | 33 | 28 | 30 | 20
CNc1ncnc2[nH]ncc12 [SKF-18355] | 20 | 18 | 0 | 0 | 6 | 0 | 0 | 38 | 0 | 0 | 0 | 0 | 27 | 2 | 0 | 2 | 14 | 0 | 0 | 0
CCc1ccnc(/C=C/c2n[nH]c3cc(Sc4ccccc4C(=O)NC)ccc23)c1 | 96.9 | 100 | 9 | 0 | 5 | 0 | 0 | 0 | 23 | 23 | 6 | 23 | 17 | 20 | 0 | 12 | 17 | 6 | 4 | 9
COC(=O)Nc1nc2cc(Oc3ccc(NC(=O)Nc4cc(F)ccc4F)cc3)ccc2[nH]1.Cl [GW701424] | 30 | 100 | 0 | 0 | 57 | 0 | 0 | 0 | 98.4 | 0 | 0 | 19 | 37 | 18 | 0 | 0 | 2 | 0 | 0 | 0
Cc1c2ccc(N(C)c3ccnc(Nc4cccc(S(N)(=O)=O)c4)n3)cc2nn1Cc1ccccc1.Cl.Cl [GW787226] | 86 | 99.9 | 6 | 0 | 90.7 | 89 | 73 | 48 | 98.4 | 0 | 45 | 84 | 0 | 0 | 0 | 0 | 31 | 0 | 22 | 0
